Measured values as given in PubChem BioAssay (EPA / NIEHS).
A structure can be active in one record and inactive in another. Activity calls are given as the source filed them. Rule for the calls: active = hit-call score of the fitted dose curve at least 0.9, where 1 is the maximum; inactive = score below 0.9.

What was measured:
[1] = read-out: Interleukin-1 alpha (IL1a), IL1A (gene 3552); test: BSK_KF3CT_IL1a: BioMAP Diversity Plus: KF3CT Assay for Interleukin-1 alpha (IL1a) Biomarker Activity (AID 2283070); details: primary human keratinocytes with fibroblasts; actives raise or lower the signal
Procedure, shortened: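 IL-1a was detected by ELISA 24 h after chemical treatment of a co-culture of human skin keratinocytes and foreskin fibroblasts. Gain or loss of signal was fitted against the DMSO baseline.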

[2] = read-out: TIMP metallopeptidase inhibitor 2 (TIMP2), TIMP2 (gene 7077); test: BSK_KF3CT_TIMP2: BioMAP Diversity Plus: KF3CT Assay for TIMP metallopeptidase inhibitor 2 (TIMP2) Biomarker Activity (AID 2283071); details: primary human keratinocytes with fibroblasts; actives raise or lower the signal
Procedure, shortened: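 Chemicals were dosed onto human skin primary co-cultures of keratinocytes and foreskin fibroblasts, and TIMP-2 was measured by ELISA after 24 hours. Activity in either direction was fitted relative to DMSO.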

[3] = read-out: Transforming growth factor beta 1 (TGFb1), TGFB1 (gene 7040); test: BSK_KF3CT_TGFb1: BioMAP Diversity Plus: KF3CT Assay for Transforming growth factor beta 1 (TGFb1) Biomarker Activity (AID 2283072); details: primary human keratinocytes with fibroblasts; actives raise or lower the signal
Procedure, shortened: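 KF3CT co-culture (keratinocytes + fibroblasts), 24 h exposure → TGF-b1 ELISA → bidirectional fit, DMSO = baseline. Parallel SRB total-protein staining (0.1% SRB, 10% TCA fixation, 560 nm) for cytotoxicity.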

[4] = read-out: C-C motif chemokine 2 (Homo sapiens) (UniProt P13500); test: BSK_KF3CT_MCP1: BioMAP Diversity Plus: KF3CT Assay for Monocyte Chemoattractant Protein 1 (MCP1/CCL2) Biomarker Activity (AID 2283073); details: primary human keratinocytes with fibroblasts; actives raise or lower the signal
Procedure, shortened: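 Human keratinocyte–foreskin fibroblast co-culture; MCP-1 measured by ELISA 24 h after dosing. Bidirectional fit vs DMSO; cytotoxicity tracked by SRB total protein in parallel cultures.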

[5] = read-out: Matrix Metallopeptidase 9 (MMP9), MMP9 (gene 4318); test: BSK_KF3CT_MMP9: BioMAP Diversity Plus: KF3CT Assay for Matrix Metallopeptidase 9 (MMP9) Biomarker Activity (AID 2283074); details: primary human keratinocytes with fibroblasts; actives raise or lower the signal
Procedure, shortened: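 MMP-9 quantified by ELISA after 24 h chemical treatment of primary human skin keratinocyte/fibroblast co-cultures; gain or loss fitted against DMSO, with parallel SRB staining (0.1% SRB, 560 nm) for overt cytotoxicity.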

[6] = read-out: urokinase plasminogen activator (uPA), PLAU (gene 5328); test: BSK_KF3CT_uPA: BioMAP Diversity Plus: KF3CT Assay for urokinase plasminogen activator (uPA) Biomarker Activity (AID 2283075); details: primary human keratinocytes with fibroblasts; actives raise or lower the signal
Procedure, shortened: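 ELISA read-out of uPA 24 h after dosing human skin keratinocytes co-cultured with foreskin fibroblasts. Signal change fitted both ways relative to DMSO; sulforhodamine B on parallel cultures marks overt cytotoxicity.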

CD40, CD40 (gene 958) [7] = test: BSK_LPS_CD40: BioMAP Diversity Plus: LPS Assay for CD40 Biomarker Activity (AID 2283076); details: primary human HUVEC with PBMC; actives raise or lower the signal
Procedure, shortened: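 HUVEC plus PBMC co-culture stimulated with LPS; CD40 quantified by ELISA 24 h after compound dosing. Fitting was bidirectional relative to DMSO. SRB staining of parallel cultures flagged overt cytotoxicity.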

[8] = read-out: E-selectin (Homo sapiens) (UniProt P16581); test: BSK_LPS_Eselectin: BioMAP Diversity Plus: LPS Assay for Eselectin Biomarker Activity (AID 2283077); details: primary human HUVEC with PBMC; actives raise or lower the signal
Procedure, shortened: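 Human umbilical vein endothelial cells co-cultured with PBMC under LPS stimulation; cell-surface E-selectin measured by ELISA 24 h after dosing. Change in either direction versus DMSO, with SRB total-protein staining in parallel cultures for cytotoxicity.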

[9] = read-out: Interleukin-8 (IL8), CXCL8 (gene 3576); test: BSK_LPS_IL8: BioMAP Diversity Plus: LPS Assay for Interleukin-8 (IL8) Biomarker Activity (AID 2283078); details: primary human HUVEC with PBMC; actives raise or lower the signal
Procedure, shortened: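 Human umbilical vein endothelial cells co-cultured with PBMC, LPS-stimulated, exposed to compound for 24 h. IL-8 quantified by ELISA; fitted in both directions against DMSO, with SRB total-protein staining of parallel cultures for cytotoxicity.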

[10] = BSK_LPS_SRB: Viability Assessment in the BioMAP Diversity Plus: LPS Assay (AID 2283079); details: primary human HUVEC with PBMC;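 note: total protein by sulforhodamine B absorbance as a cytotoxicity measure; measured one day after compound addition; fitted in both directions against DMSO so loss or gain of signal counts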
Procedure, shortened: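 Co-culture of human umbilical vein endothelial cells and PBMC, read 24 h after dosing. Total protein by 0.1% SRB staining after 10% TCA fixation, absorbance at 560 nm; bidirectional fit against DMSO.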

[11] = read-out: Interleukin-1 alpha (IL1a), IL1A (gene 3552); test: BSK_LPS_IL1a: BioMAP Diversity Plus: LPS Assay for Interleukin-1 alpha (IL1a) Biomarker Activity (AID 2283080); details: primary human HUVEC with PBMC; actives raise or lower the signal
Procedure, shortened: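 Human umbilical vein endothelial cells co-cultured with PBMC and stimulated with LPS; IL-1a measured by ELISA 24 h after dosing. Bidirectional fitting against DMSO; cytotoxicity checked by SRB staining in parallel cultures.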

[12] = read-out: Monocyte Chemoattractant Protein-1 (MCP1), CCL2 (gene 6347); test: BSK_LPS_MCP1: BioMAP Diversity Plus: LPS Assay for Monocyte Chemoattractant Protein-1 (MCP1) Biomarker Activity (AID 2283081); details: primary human HUVEC with PBMC; actives raise or lower the signal
Procedure, shortened: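 Human umbilical vein endothelial cells co-cultured with PBMC, LPS-stimulated; secreted MCP-1 measured by ELISA 24 h after compound addition. Bidirectional curve fitting against DMSO baseline; SRB total-protein staining in parallel cultures for cytotoxicity.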

[13] = BSK_LPS_PGE2: BioMAP Diversity Plus: LPS Assay for Prostaglandin E2 (PGE2) Biomarker Activity (AID 2283082); details: primary human HUVEC with PBMC; actives raise or lower the signal;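 for AC50: secreted prostaglandin E2 measured by ELISA in LPS-stimulated co-culture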
Procedure, shortened: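 Compounds were added to the LPS co-culture of endothelium and PBMC, and PGE2 was measured by ELISA after 24 h. Responses in either direction were fitted with DMSO as baseline.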

[14] = read-out: Macrophage colony-stimulating factor (MCSF), CSF1 (gene 1435); test: BSK_LPS_MCSF: BioMAP Diversity Plus: LPS Assay for Macrophage colony-stimulating factor (MCSF) Biomarker Activity (AID 2283083); details: primary human HUVEC with PBMC; actives raise or lower the signal
Procedure, shortened: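 HUVEC–PBMC co-culture, M-CSF measured by ELISA 24 h after chemical dosing. Fitted in both directions relative to DMSO as negative control; overt cytotoxicity assessed by SRB total-protein staining in parallel cultures.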

[15] = read-out: Tissue Factor, F3 (gene 2152); test: BSK_LPS_TissueFactor: BioMAP Diversity Plus: LPS Assay for Tissue Factor Biomarker Activity (AID 2283084); details: primary human HUVEC with PBMC; actives raise or lower the signal
Procedure, shortened: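 Human umbilical vein endothelial cells co-cultured with PBMC were dosed with compound. Cell-surface CD142 was measured by ELISA 24 h later. Activity was fitted bidirectionally against DMSO, with SRB total-protein staining in parallel cultures for cytotoxicity.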

[16] = read-out: Tumor necrosis factor (Homo sapiens) (UniProt P01375); test: BSK_LPS_TNFa: BioMAP Diversity Plus: LPS Assay for Tumour Necrosis Factor alpha (TNFa) Biomarker Activity (AID 2283085); details: primary human HUVEC with PBMC; actives raise or lower the signal;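 for AC50: TNFa protein level quantified by ELISA in the co-culture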
Procedure, shortened: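 Cells (umbilical vein endothelium plus peripheral blood mononuclear cells) were dosed with chemical, incubated 24 h, then TNFa was quantified by ELISA; values derive from bidirectional fitting with DMSO as baseline.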

[17] = read-out: Vascular cell adhesion molecule 1 (VCAM1), VCAM1 (gene 7412); test: BSK_LPS_VCAM1: BioMAP Diversity Plus: LPS Assay for Vascular cell adhesion molecule 1 (VCAM1) Biomarker Activity (AID 2283086); details: primary human HUVEC with PBMC; actives raise or lower the signal
Procedure, shortened: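 Cells are dosed in an LPS-stimulated endothelial/mononuclear co-culture and, after 24 h, VCAM-1 is quantified by ELISA. Activity in either direction is fitted relative to the DMSO negative control.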

CD38, CD38 (gene 952) = test: BSK_SAg_CD38: BioMAP Diversity Plus: SAg Assay for CD38 Biomarker Activity (AID 2283087); details: primary human HUVEC with PBMC; actives raise or lower the signal
Procedure, shortened: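 CD38 quantified by ELISA (fluorescence) in a superantigen-activated endothelial cell–PBMC co-culture at 24 h post-dose. Activity fitted in both directions relative to DMSO; parallel SRB and Alamar Blue cytotoxicity read-outs.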

CD40, CD40 (gene 958) [18] = test: BSK_SAg_CD40: BioMAP Diversity Plus: SAg Assay for CD40 Biomarker Activity (AID 2283088); details: primary human HUVEC with PBMC; actives raise or lower the signal
Procedure, shortened: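 HUVEC plus PBMC co-culture, superantigen-activated, with CD40 read by ELISA 24 h after dosing. Curves fitted in both directions against DMSO. Overt cytotoxicity checked by parallel SRB total-protein staining.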

CD69, CD69 (gene 969) = test: BSK_SAg_CD69: BioMAP Diversity Plus: SAg Assay for CD69 Biomarker Activity (AID 2283089); details: primary human HUVEC with PBMC; actives raise or lower the signal
Procedure, shortened: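 ELISA, fluorescence read-out: CD69 on human umbilical vein endothelial cell + PBMC co-culture, 24 h post-dosing. Gain or loss of signal fitted bidirectionally against DMSO baseline.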

Measured: AC50

Sequence of Tumor necrosis factor (Homo sapiens) (P01375 whole entry, looked up): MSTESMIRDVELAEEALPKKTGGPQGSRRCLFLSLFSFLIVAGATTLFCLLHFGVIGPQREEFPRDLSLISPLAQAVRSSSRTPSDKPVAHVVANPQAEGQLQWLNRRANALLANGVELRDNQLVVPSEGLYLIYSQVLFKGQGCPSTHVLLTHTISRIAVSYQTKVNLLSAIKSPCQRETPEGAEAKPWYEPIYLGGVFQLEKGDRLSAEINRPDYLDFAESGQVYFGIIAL
Sequence of E-selectin (Homo sapiens) (P16581 whole entry, looked up): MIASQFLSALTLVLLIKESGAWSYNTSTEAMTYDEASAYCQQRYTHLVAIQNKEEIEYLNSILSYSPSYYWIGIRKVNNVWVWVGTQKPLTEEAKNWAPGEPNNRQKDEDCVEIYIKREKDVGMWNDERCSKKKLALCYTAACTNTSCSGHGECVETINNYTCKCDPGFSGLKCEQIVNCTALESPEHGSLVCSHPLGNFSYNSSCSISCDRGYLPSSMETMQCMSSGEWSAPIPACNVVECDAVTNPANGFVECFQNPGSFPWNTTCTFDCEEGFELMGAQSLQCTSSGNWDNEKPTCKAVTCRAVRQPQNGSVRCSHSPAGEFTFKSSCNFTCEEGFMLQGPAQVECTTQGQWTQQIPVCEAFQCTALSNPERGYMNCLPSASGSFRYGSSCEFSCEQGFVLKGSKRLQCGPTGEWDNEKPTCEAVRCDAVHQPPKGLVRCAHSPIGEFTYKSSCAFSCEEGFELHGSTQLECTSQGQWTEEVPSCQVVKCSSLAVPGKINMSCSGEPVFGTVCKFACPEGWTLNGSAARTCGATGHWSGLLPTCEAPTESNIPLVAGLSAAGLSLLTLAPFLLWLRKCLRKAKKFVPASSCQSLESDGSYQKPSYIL

Cc1ccc2c(c1N)C(=O)c1ccccc1C2=O
active: [2] 6.86 µM | [15] 20 µM | CD38, CD38 (gene 952) 12.6 µM
inactive: [1] | [3] | [4] | [5] | [6] | CD40, CD40 (gene 958) [7] | [8] | [9] | [10] | [11] | [12] | [13] | [14] | [16] | [17] | CD40, CD40 (gene 958) [18] | CD69, CD69 (gene 969)

CC(C)(C)OOC(C)(C)C
inactive: [1] | [2] | [3] | [4] | [5] | [6] | CD40, CD40 (gene 958) [7] | [8] | [9] | [10] | [11] | [12] | [13] | [14] | [15] | [16] | [17] | CD38, CD38 (gene 952) | CD40, CD40 (gene 958) [18] | CD69, CD69 (gene 969)

O=C(O)C(Cl)Cl
inactive: [1] | [2] | [3] | [4] | [5] | [6] | CD40, CD40 (gene 958) [7] | [8] | [9] | [10] | [11] | [12] | [13] | [14] | [15] | [16] | [17] | CD38, CD38 (gene 952) | CD40, CD40 (gene 958) [18] | CD69, CD69 (gene 969)

Cc1ccc(O)cc1C
active: [13] 4.57 µM
inactive: [1] | [2] | [3] | [4] | [5] | [6] | CD40, CD40 (gene 958) [7] | [8] | [9] | [10] | [11] | [12] | [14] | [15] | [16] | [17] | CD40, CD40 (gene 958) [18] | CD69, CD69 (gene 969)

O=[N+]([O-])c1ccc(Cl)c(Cl)c1
inactive: [1] | [2] | [3] | [4] | [5] | [6] | CD40, CD40 (gene 958) [7] | [8] | [9] | [10] | [11] | [12] | [13] | [14] | [15] | [16] | [17] | CD40, CD40 (gene 958) [18] | CD69, CD69 (gene 969)

CCOP(=S)(Oc1ccc([N+](=O)[O-])cc1)c1ccccc1 (stereo not given)
active: [14] 13.7 µM | [16] 2.84 µM | CD38, CD38 (gene 952) 14.2 µM | CD40, CD40 (gene 958) [18] 14 µM
inactive: [1] | [2] | [3] | [4] | [5] | [6] | [8] | [9] | [10] | [11] | [12] | [13] | [15] | [17] | CD69, CD69 (gene 969)

O=C(O)C(F)(F)OC(F)(F)C(F)(F)OC(F)(F)F
active: [1] 47.7 µM
inactive: [1] | [2] | [5] | [6] | [8] | [9] | [10] | [11] | [12] | [13] | [14] | [15] | [16] | [17] | CD38, CD38 (gene 952) | CD40, CD40 (gene 958) [18] | CD69, CD69 (gene 969)
